From PubChem BioAssay AID1159580 (chemical genetic matrix, 2015)
In all, about 5,500 compounds went through this assay and about 2,000 (36%) were called active. Roughly 18% stayed inconclusive and do not appear here. Rule as the data show it: active = normalized growth mostly below about 0.91 (no sharp cut-off); inconclusive = no clear call, values can overlap the other calls; inactive = mostly above about 0.92. The list shows a part of the results.

Test: chemical genetic growth profiling, strain panel (AID 1159580);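 also: tested at 20 µM; growth read once vehicle control cultures reached saturation at 30 °C; 1 = growth at the plate median or of vehicle wells; lower values mean less growth of the strain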
Conditions: S. cerevisiae deletion strains, growth OD
[1] = locus YHR030C, strain SLT2, hits give low values
[2] = locus YHR079C, strain IRE1, hits give low values
[3] = locus YJL095W, strain BCK1, hits give low values
[4] = locus YJR066W, strain TOR1, hits give low values
[5] = locus YLR113W, strain HOG1, hits give low values
[6] = locus YNL183C, strain NPR1, hits give low values
[7] = locus YOR231W, strain MKK1, hits give low values
[8] = locus YPL256C, strain CLN2, hits give low values

Measured: normalized growth

CCCC[C@@H](CC)COC(=O)c1ccccc1O
inactive: [1] 0.979 | [2] 0.99 | [3] 1.02 | [4] 0.938 | [5] 0.974 | [6] 0.958 | [7] 0.984 | [8] 0.994

CCCOc1ccc(C(=O)OCCN(CC)CC)cc1N
inactive: locus YAL021C, strain ccr4, hits give low values 0.979 | locus YAL026C, strain drs2, hits give low values 1.01 | locus YAL030W, strain snc1, hits give low values 1 | locus YBL061C, strain skt5, hits give low values 1 | locus YBR009C, strain hhf1, hits give low values 1.03 | locus YBR023C, strain chs3, hits give low values 1.02 | locus YBR171W, strain sec66, hits give low values 1.02 | locus YBR231C, strain swc5, hits give low values 1.01 | locus YBR279W, strain paf1, hits give low values 1.01 | locus YCL011C, strain gbp2, hits give low values 1 | locus YCL016C, strain dcc1, hits give low values 1 | locus YCL061C, strain MRC1, hits give low values 1 | locus YCL069W, strain vba3, hits give low values 0.999 | locus YCR088W, strain abp1, hits give low values 1.01 | locus YDL005C, strain med2, hits give low values 1.01 | locus YDL040C, strain nat1, hits give low values 1 | locus YDR001C, strain nth1, hits give low values 1 | locus YDR069C, strain doa4, hits give low values 1.01 | locus YDR137W, strain rgp1, hits give low values 1.04 | locus YDR159W, strain sac3, hits give low values 1.02 | locus YDR195W, strain ref2 0.964 | locus YDR297W, strain sur2, hits give low values 1 | locus YDR334W, strain swr1, hits give low values 0.995 | locus YDR335W, strain msn5, hits give low values 1 | locus YDR392W, strain spt3, hits give low values 1.02 | locus YEL003W, strain gim4, hits give low values 1.01 | locus YEL037C, strain rad23, hits give low values 0.979 | locus YEL061C, strain CIN8 (second series), hits give low values 1 | locus YER015W, strain faa2, hits give low values 1.03 | locus YER016W, strain bim1, hits give low values 1 | locus YER111C, strain swi4, hits give low values 0.999 | locus YER155C, strain BEM2 (second series), hits give low values 1 | locus YFR010W, strain ubp6, hits give low values 0.996 | locus YGL167C, strain pmr1, hits give low values 1.01 | locus YGL173C, strain kem1, hits give low values 1 | locus YGL227W, strain vid30, hits give low values 1 | locus YGL240W, strain doc1, hits give low values 1.02 | locus YGL253W, strain hxk2, hits give low values 1.01 | locus YHR013C, strain ard1, hits give low values 1.01 | locus YHR027C, strain rpn1, hits give low values 1 | [1] 1.05 | [2] 1.04 | locus YHR142W, strain chs7, hits give low values 0.981 | locus YJL092W, strain hpr5, hits give low values 1 | locus YJL095W, strain BCK1 (second series), hits give low values 1 | [3] 1 | locus YJL115W, strain asf1, hits give low values 1 | locus YJL129C, strain trk1, hits give low values 0.995 | locus YJL154C, strain vps35, hits give low values 1.01 | locus YJL164C, strain tpk1, hits give low values 0.999 | locus YJL166W, strain qcr8, hits give low values 1 | locus YJL187C, strain SWE1, hits give low values 1 | [4] 0.972 | locus YKL160W, strain elf1, hits give low values 0.989 | locus YKR026C, strain gcn3, hits give low values 0.984 | locus YKR091W, strain srl3, hits give low values 1 | locus YLL001W, strain dnm1, hits give low values 1.01 | locus YLL026W, hits give low values 1.01 | locus YLL041C, strain sdh2, hits give low values 0.998 | locus YLR027C, strain aat2, hits give low values 1 | [5] 0.968 | locus YLR221C, strain rsa3, hits give low values 1 | locus YLR258W, strain gsy2, hits give low values 1.01 | locus YLR262C, strain YPT6 (second series), hits give low values 1.01 | locus YLR320W, strain mms22, hits give low values 1.02 | locus YLR342W, strain FKS1, hits give low values 0.999 | locus YLR357W, strain rsc2, hits give low values 1.01 | locus YLR370C, strain arc18, hits give low values 1.01 | locus YLR384C, strain iki3, hits give low values 1 | locus YML120C, strain ndi1, hits give low values 1.01 | locus YMR058W, strain fet3, hits give low values 1.01 | locus YMR125W, strain sto1, hits give low values 1.02 | locus YMR129W, hits give low values 1.01 | locus YMR205C, strain PFK2, hits give low values 1.04 | locus YMR231W, strain pep5, hits give low values 1 | locus YNL071W, strain lat1, hits give low values 1 | [6] 0.966 | locus YNL209W, strain ssb2, hits give low values 1 | locus YNL248C, strain rpa49, hits give low values 0.971 | locus YNL322C, strain KRE1 (second series), hits give low values 1.01 | locus YNR049C, strain mso1, hits give low values 1 | locus YOR001W, strain rrp6, hits give low values 0.984 | locus YOR070C, strain gyp1, hits give low values 1.02 | locus YOR080W, strain dia2, hits give low values 1 | locus YOR083W, strain WHI5, hits give low values 0.986 | locus YOR106W, strain vam3, hits give low values 0.994 | [7] 1.03 | locus YOR265W, strain rbl2, hits give low values 1 | locus YOR270C, strain vph1, hits give low values 1.04 | locus YOR290C, strain snf2, hits give low values 1.01 | locus YPL051W, strain arl3, hits give low values 0.997 | locus YPL078C, strain atp4, hits give low values 0.98 | locus YPL106C, strain sse1, hits give low values 1.01 | locus YPL240C, strain hsp82, hits give low values 0.988 | [8] 1.02
